The values that follow come from PubChem BioAssay (NCI).

The panel holds about 79,000 compounds, 15% with a hit somewhere; the sample as a whole holds those more often. Values without a mark were called inactive. Activity calls are given as the source filed them. Cut-off read from the data, not from the text of the source: active = growth inhibition above about 70%; inactive = the rest.

Experiment [1] is described as follows: NCI Yeast Anticancer Drug Screen. Data for the rad50 strain (AID 155).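 Note: 0% = growth of vehicle-only cultures of the same strain.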 The following applies: S. cerevisiae rad50 strain growth inhibition, active compounds read high. The procedure, abridged:
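Relative growth inhibition (compound vs vehicle) was measured in yeast with a defined repair-gene alteration.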

A short description of experiment [2]: NCI Yeast Anticancer Drug Screen. Data for the mec2-1 strain (AID 157). As to conditions: S. cerevisiae mec2-1 strain, active compounds read high. The procedure, abridged: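 Vehicle-treated cultures served as reference for growth inhibition of compound-exposed mec2-1 yeast.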
Experiment [3] is described as follows: NCI Yeast Anticancer Drug Screen. Data for the sgs1 mgt1 strain (AID 161).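 Note: 0% = growth of cultures given vehicle only.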 As to conditions: S. cerevisiae sgs1 mgt1 strain, active compounds read high. The gist of the method: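 Genetically altered yeast, compound exposure, growth inhibition relative to vehicle.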
The nature of experiment [4]: NCI Yeast Anticancer Drug Screen. Data for the cln2 rad14 strain (AID 165).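 Note: 0% = growth equal to vehicle treated cultures.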 As to conditions: S. cerevisiae cln2 rad14 strain, active compounds read high. The gist of the method:
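Each compound was tested on cln2 rad14 yeast. Inhibition of growth was calculated against vehicle-exposed controls.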

The nature of experiment [5]: NCI Yeast Anticancer Drug Screen. Data for the bub3 strain (AID 167). As to conditions: S. cerevisiae bub3 mutant strain, active compounds read high. The gist of the method: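 Screening used yeast with an engineered genetic alteration affecting cell cycle control. Compound-exposed cultures were compared with vehicle cultures, and reduced growth was taken as inhibition.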
Experiment [6] can be described thus: NCI Yeast Anticancer Drug Screen. Data for the mlh1 rad18 strain (AID 175). The following applies: S. cerevisiae mlh1 rad18 strain growth inhibition, active compounds read high. The gist of the method:
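Vehicle-treated cultures served as the reference for growth inhibition in a yeast strain carrying DNA damage repair alterations exposed to each compound.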

[7] abbreviates: at 5.0 µM (retest, dose inferred, filed as 0.5).
[8] abbreviates: at 50.0 µM (retest, dose inferred, filed as 5.0).

With `CCCCCCCCCCCC(=O)Oc1c(Cl)c(Cl)c(C#N)c(Cl)c1Cl`, the growth inhibition is 5% in experiment [1] (setting [7]); 0% in experiment [1] (setting [8]); 70.7% (active) in experiment [1] (at 50.0 µM); 2% in experiment [2] (setting [7]); 3% in experiment [2] (setting [8]); 23.4% in experiment [2] (at 50.0 µM). For the same compound, the growth inhibition in experiment [3] (setting [7]) is 5%; in experiment [3] (setting [8]), 7%; in experiment [3] (at 50.0 µM), 60.9%; in experiment [4] (setting [7]), 12%; in experiment [4] (setting [8]), -1%; in experiment [4] (at 50.0 µM), 48.6%. Further, the growth inhibition was 1% in experiment [5] (setting [7]); -1% in experiment [5] (setting [8]); 8.7% in experiment [5] (at 50.0 µM); 5% in experiment [6] (setting [7]); 13% in experiment [6] (setting [8]); 86.7% (active) in experiment [6] (at 50.0 µM).

As for `CCCCCC(C)(O)C#CC(C)(O)CCCCC` (stereo not drawn), the growth inhibition in experiment [1] (setting [7]) was 2%; in experiment [1] (setting [8]), 99% (active); in experiment [1] (at 50.0 µM), 38.8%; in experiment [2] (setting [7]), 5%; in experiment [2] (setting [8]), 99% (active); in experiment [2] (at 50.0 µM), 4.55%. Further, the growth inhibition in experiment [3] (setting [7]) is 1%; in experiment [3] (setting [8]) it was 99% (active); in experiment [3] (at 50.0 µM), 30.7%; in experiment [4] (setting [7]), 5%; in experiment [4] (setting [8]), 98% (active); in experiment [4] (at 50.0 µM), 75.7% (active). Moreover, the growth inhibition in experiment [5] (setting [7]) is 3%; in experiment [5] (setting [8]), 96% (active); in experiment [5] (at 50.0 µM) it was 21.3%; in experiment [6] (setting [7]), 2%; in experiment [6] (setting [8]) it was 99% (active); in experiment [6] (at 50.0 µM) it was 26.7%.

With `COc1ccc2c(c1)c(=O)c1c(NCCN(C)C)ccc3nnn2c31`, the growth inhibition is 13% in experiment [1] (setting [7]); 51% in experiment [1] (setting [8]); 28.2% in experiment [1] (at 50.0 µM); -18% in experiment [2] (setting [7]); 14% in experiment [2] (setting [8]); 14.4% in experiment [2] (at 50.0 µM). Moreover, the growth inhibition in experiment [3] (setting [7]) was 6%; in experiment [3] (setting [8]), 4%; in experiment [3] (at 50.0 µM), 10.2%; in experiment [4] (setting [7]) it was -13%; in experiment [4] (setting [8]), 37%; in experiment [4] (at 50.0 µM) it was 18.9%. Besides, the growth inhibition in experiment [5] (setting [7]) is -4%; in experiment [5] (setting [8]), 43%; in experiment [5] (at 50.0 µM) it was 11.6%; in experiment [6] (setting [7]) it was -10%; in experiment [6] (setting [8]), -12%; in experiment [6] (at 50.0 µM), 79.7% (active).

In the case of `COc1ccc2c(C)cc(N/N=C/c3cccc(C)n3)nc2c1`, the growth inhibition in experiment [1] (setting [7]) is -1%; in experiment [1] (setting [8]) it was 4%; in experiment [1] (at 50.0 µM) it was 75.1% (active); in experiment [2] (setting [7]) it was -2%; in experiment [2] (setting [8]) it was 8%; in experiment [2] (at 50.0 µM), 31.2%. Further, the growth inhibition in experiment [3] (setting [7]) is 4%; in experiment [3] (setting [8]), 28%; in experiment [3] (at 50.0 µM) it was 97.4% (active); in experiment [4] (setting [7]) it was 5%; in experiment [4] (setting [8]) it was 5%; in experiment [4] (at 50.0 µM) it was 19.1%. For the same compound, the growth inhibition in experiment [5] (setting [7]) is -4%; in experiment [5] (setting [8]), -4%; in experiment [5] (at 50.0 µM), 22.2%; in experiment [6] (setting [7]), -5%; in experiment [6] (setting [8]), 19%; in experiment [6] (at 50.0 µM), 28.8%.

Turning to `CCc1cccc(C)c1NC(=O)/C(Cl)=C(\Cl)C(=O)O`, the growth inhibition was 67% in experiment [1] (setting [7]); 99% (active) in experiment [1] (setting [8]); 99.4% (active) in experiment [1] (at 50.0 µM); 65% in experiment [2] (setting [7]); 100% (active) in experiment [2] (setting [8]); 99.5% (active) in experiment [2] (at 50.0 µM). In addition, the growth inhibition in experiment [3] (setting [7]) is 67%; in experiment [3] (setting [8]), 100% (active); in experiment [3] (at 50.0 µM), 99.7% (active); in experiment [4] (setting [7]), 54%; in experiment [4] (setting [8]), 99% (active); in experiment [4] (at 50.0 µM) it was 99.1% (active). Further, the growth inhibition in experiment [5] (setting [7]) was 94% (active); in experiment [5] (setting [8]), 100% (active); in experiment [5] (at 50.0 µM), 99.5% (active); in experiment [6] (setting [7]), 53%; in experiment [6] (setting [8]), 100% (active); in experiment [6] (at 50.0 µM), 99.4% (active).

Turning to `CC(=O)OC(C#N)CC(C)(C)/[N+]([O-])=[N+](\[O-])C(C)(C)CC(C#N)OC(C)=O` (stereo not drawn), the growth inhibition in experiment [1] (setting [7]) is 6%; in experiment [1] (setting [8]) it was 44%; in experiment [1] (at 50.0 µM), 23.9%; in experiment [2] (setting [7]), 1%; in experiment [2] (setting [8]), 46%; in experiment [2] (at 50.0 µM), 43.5%. For the same compound, the growth inhibition was 8% in experiment [3] (setting [7]); 97% (active) in experiment [3] (setting [8]); 77.3% (active) in experiment [3] (at 50.0 µM); 14% in experiment [4] (setting [7]); 61% in experiment [4] (setting [8]); 3.2% in experiment [4] (at 50.0 µM). The growth inhibition in experiment [5] (setting [7]) is 3%; in experiment [5] (setting [8]), 79% (active); in experiment [5] (at 50.0 µM), 68.1%; in experiment [6] (setting [7]), 11%; in experiment [6] (setting [8]), 80% (active); in experiment [6] (at 50.0 µM) it was 80% (active).
